In article PMC5700166 one finds binding signal data, which are given here for 16 sequences.

Common to all, as to assay: protein-binding microarray (PBM); PBM: ~300 nM protein, 6 mM HEPES pH 7.8, 80 mM KCl, 0.5 mM EDTA, 0.5 mM EGTA, 6% glycerol, 35 ng/ul poly-dIdC, 1% milk, 1 h, room temperature; Ap Aiptasia and Nv Nematostella (sea anemones) / Co Capsaspora / Aq Amphimedon (sponge) / Dm Drosophila / Hu human; RHD is the Rel homology domain; high values mean tight binding
What all share (conditions): dsDNA, one strand shown

The target in one test is T1, GST-Ap-NF-kB RHD (Exaiptasia pallida (Aiptasia), UniProt A0A913YAJ5 2-422).
T1 sequence: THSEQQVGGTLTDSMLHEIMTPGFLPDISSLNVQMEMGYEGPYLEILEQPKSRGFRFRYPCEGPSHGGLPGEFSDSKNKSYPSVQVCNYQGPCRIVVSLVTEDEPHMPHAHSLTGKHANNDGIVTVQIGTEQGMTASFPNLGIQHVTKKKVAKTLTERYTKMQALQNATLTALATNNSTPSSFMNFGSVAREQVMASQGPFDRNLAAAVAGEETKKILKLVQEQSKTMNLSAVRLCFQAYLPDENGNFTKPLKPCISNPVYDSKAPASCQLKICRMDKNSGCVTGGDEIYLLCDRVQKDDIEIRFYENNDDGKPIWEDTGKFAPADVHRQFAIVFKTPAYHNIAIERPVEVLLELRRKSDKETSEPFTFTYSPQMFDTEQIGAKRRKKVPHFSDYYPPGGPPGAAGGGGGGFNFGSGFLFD

For test [1], the target named is T2, GST-Nv-NF-kB (Cys allele) (Nematostella vectensis, UniProt E5G601 2-411).
T2 sequence: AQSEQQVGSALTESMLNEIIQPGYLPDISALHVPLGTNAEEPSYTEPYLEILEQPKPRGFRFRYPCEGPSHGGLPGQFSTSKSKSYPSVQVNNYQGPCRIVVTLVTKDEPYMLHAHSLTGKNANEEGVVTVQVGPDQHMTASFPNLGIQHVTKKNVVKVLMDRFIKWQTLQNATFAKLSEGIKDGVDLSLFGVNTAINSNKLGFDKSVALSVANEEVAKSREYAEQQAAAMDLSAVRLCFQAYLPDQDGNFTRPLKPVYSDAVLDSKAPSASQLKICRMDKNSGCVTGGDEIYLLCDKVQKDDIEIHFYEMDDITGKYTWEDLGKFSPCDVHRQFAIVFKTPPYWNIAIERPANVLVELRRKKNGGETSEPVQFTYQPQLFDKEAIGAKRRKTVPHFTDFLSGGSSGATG

In another test the target is T3, GST-Co-NF-kB (Capsaspora owczarzaki, UniProt F1ARL5 200-546).
T3 sequence: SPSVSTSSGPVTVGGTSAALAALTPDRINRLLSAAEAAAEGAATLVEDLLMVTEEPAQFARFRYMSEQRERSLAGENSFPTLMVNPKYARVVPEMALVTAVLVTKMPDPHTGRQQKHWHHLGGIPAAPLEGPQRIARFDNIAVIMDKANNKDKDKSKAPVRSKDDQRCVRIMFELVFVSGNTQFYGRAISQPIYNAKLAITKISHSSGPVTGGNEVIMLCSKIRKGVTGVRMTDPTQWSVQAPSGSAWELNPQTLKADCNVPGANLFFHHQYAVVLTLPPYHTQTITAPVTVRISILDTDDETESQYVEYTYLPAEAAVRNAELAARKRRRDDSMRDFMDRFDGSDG

For a further test, the target named is T4, GST-Dm-Relish (Drosophila melanogaster, UniProt Q94527 99-473).
T4 sequence: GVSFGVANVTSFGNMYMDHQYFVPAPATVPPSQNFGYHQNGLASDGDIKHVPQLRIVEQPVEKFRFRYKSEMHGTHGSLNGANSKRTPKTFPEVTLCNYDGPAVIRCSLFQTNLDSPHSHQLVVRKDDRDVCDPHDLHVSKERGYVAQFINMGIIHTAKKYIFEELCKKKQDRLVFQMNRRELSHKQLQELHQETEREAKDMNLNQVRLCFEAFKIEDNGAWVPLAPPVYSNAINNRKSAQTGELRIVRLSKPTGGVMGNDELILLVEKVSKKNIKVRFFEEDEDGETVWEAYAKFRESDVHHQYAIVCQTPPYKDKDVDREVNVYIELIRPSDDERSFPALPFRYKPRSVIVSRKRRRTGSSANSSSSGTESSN

In another test the target is T5, GST-Aq-NF-kB (Amphimedon queenslandica, UniProt A9Y5G7 2-389).
T5 sequence: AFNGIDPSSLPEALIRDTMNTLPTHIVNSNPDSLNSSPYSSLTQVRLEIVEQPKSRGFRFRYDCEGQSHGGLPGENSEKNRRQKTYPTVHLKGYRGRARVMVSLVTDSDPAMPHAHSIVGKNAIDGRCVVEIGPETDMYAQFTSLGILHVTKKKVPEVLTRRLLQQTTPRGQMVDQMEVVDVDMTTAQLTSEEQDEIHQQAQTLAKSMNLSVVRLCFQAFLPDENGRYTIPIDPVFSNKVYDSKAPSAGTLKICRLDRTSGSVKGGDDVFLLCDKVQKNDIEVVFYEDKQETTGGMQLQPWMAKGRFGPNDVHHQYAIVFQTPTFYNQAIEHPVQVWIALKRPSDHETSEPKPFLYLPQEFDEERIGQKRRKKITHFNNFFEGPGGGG

Another test has as its target GST-Hu-p50 (Homo sapiens, UniProt P19838 7-356).

GST-Hu-p50, sequence (P19838 7-356): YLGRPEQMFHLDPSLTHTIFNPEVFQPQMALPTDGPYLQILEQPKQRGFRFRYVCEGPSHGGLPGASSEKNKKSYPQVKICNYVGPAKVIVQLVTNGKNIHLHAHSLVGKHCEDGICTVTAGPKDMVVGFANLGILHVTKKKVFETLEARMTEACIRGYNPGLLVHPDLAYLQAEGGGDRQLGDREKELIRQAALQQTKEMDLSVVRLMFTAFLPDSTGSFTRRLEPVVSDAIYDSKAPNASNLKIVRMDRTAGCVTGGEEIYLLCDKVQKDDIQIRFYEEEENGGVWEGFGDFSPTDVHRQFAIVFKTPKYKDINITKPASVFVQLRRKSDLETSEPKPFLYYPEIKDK

In the case of “CCGATTAACATCAGGGCTCCCCCTGATGTTAATCGGGTCTTGATTCGCTTGACGCTGCTG”, the binding signal in the test with GST-Ap-NF-kB RHD was 7.08 z-score; in test [1], 5.82 z-score; with GST-Co-NF-kB, 4.76 z-score; with GST-Dm-Relish it was 7.28 z-score; in the test with GST-Aq-NF-kB, 8.12 z-score; with GST-Hu-p50, 5.6 z-score.

With “CCGATTAACATCACCCCGCCCCCTGATGTTAATCGGGTCTTGATTCGCTTGACGCTGCTG”, the binding signal with GST-Ap-NF-kB RHD is 4.32 z-score; in test [1], 3.28 z-score; with GST-Co-NF-kB, 3.91 z-score; with GST-Dm-Relish, 4.16 z-score; in the test with GST-Aq-NF-kB it was 4.28 z-score; in the test with GST-Hu-p50, 4.24 z-score.

In the case of “CCGATTAACATCAGGGGGTTATATGATGTTAATCGGGTCTTGATTCGCTTGACGCTGCTG”, the binding signal in the test with GST-Ap-NF-kB RHD was 6.77 z-score; in test [1], 5.64 z-score; in the test with GST-Co-NF-kB, 3.18 z-score; with GST-Dm-Relish it was 6.58 z-score; in the test with GST-Aq-NF-kB, 6.3 z-score; in the test with GST-Hu-p50 it was 5.59 z-score.

For the sequence “CCGATTAACATCAGGGGGGGACATGATGTTAATCGGGTCTTGATTCGCTTGACGCTGCTG”, the binding signal with GST-Ap-NF-kB RHD was found to be 5.67 z-score; in test [1], 5.09 z-score; in the test with GST-Co-NF-kB, 7.08 z-score; in the test with GST-Dm-Relish it was 3.75 z-score; with GST-Aq-NF-kB it was 4.34 z-score; in the test with GST-Hu-p50 it was 4.11 z-score.

Regarding “CCGATTAACATCAAATACCCCCCTGATGTTAATCGGGTCTTGATTCGCTTGACGCTGCTG”, the binding signal with GST-Ap-NF-kB RHD was 7.87 z-score; in test [1], 5.54 z-score; in the test with GST-Co-NF-kB, 6.37 z-score; with GST-Dm-Relish it was 6.76 z-score; with GST-Aq-NF-kB, 6.24 z-score; with GST-Hu-p50, 5.42 z-score.

Regarding “CCGATTAACATCAGGAGTTCCCATGATGTTAATCGGGTCTTGATTCGCTTGACGCTGCTG”, the binding signal is 2.2 z-score with GST-Ap-NF-kB RHD; 2.14 z-score in test [1]; 1.68 z-score with GST-Co-NF-kB; 6.1 z-score with GST-Dm-Relish; 3.51 z-score in the test with GST-Aq-NF-kB; 1.53 z-score with GST-Hu-p50.

In the case of “CCGATTAACATCAAGGGGGATACTGATGTTAATCGGGTCTTGATTCGCTTGACGCTGCTG”, the binding signal with GST-Ap-NF-kB RHD was found to be 6.74 z-score; in test [1] it was 4.59 z-score; in the test with GST-Co-NF-kB, 4.72 z-score; with GST-Dm-Relish it was 3.41 z-score; in the test with GST-Aq-NF-kB, 4.99 z-score; with GST-Hu-p50 it was 5.48 z-score.

Turning to “CCGATTAACATCAAAATTCCCGTTGATGTTAATCGGGTCTTGATTCGCTTGACGCTGCTG”, the binding signal in the test with GST-Ap-NF-kB RHD was 3.98 z-score; in test [1], 6.87 z-score; with GST-Co-NF-kB, 4.03 z-score; in the test with GST-Dm-Relish, 5.57 z-score; with GST-Aq-NF-kB, 6.15 z-score; with GST-Hu-p50 it was 5.26 z-score.

With “CCGATTAACATCAAAGAGCCCCCTGATGTTAATCGGGTCTTGATTCGCTTGACGCTGCTG”, the binding signal with GST-Ap-NF-kB RHD was determined as 4.73 z-score; in test [1], 4.16 z-score; with GST-Co-NF-kB, 1.68 z-score; with GST-Dm-Relish, 3.94 z-score; in the test with GST-Aq-NF-kB it was 5.01 z-score; in the test with GST-Hu-p50, 4.43 z-score.

Take “CCGATTAACATCAATATCCCCCCTGATGTTAATCGGGTCTTGATTCGCTTGACGCTGCTG”: the binding signal came out at 7.34 z-score with GST-Ap-NF-kB RHD; 5.13 z-score in test [1]; 8.06 z-score with GST-Co-NF-kB; 5.53 z-score with GST-Dm-Relish; 5.74 z-score with GST-Aq-NF-kB; 5.69 z-score with GST-Hu-p50.

As to “CCGATTAACATCAAGGAACCCCCTGATGTTAATCGGGTCTTGATTCGCTTGACGCTGCTG”, the binding signal with GST-Ap-NF-kB RHD amounted to 8.43 z-score; in test [1], 5.99 z-score; with GST-Co-NF-kB, 2.03 z-score; in the test with GST-Dm-Relish, 10.4 z-score; with GST-Aq-NF-kB, 6.6 z-score; with GST-Hu-p50 it was 6.57 z-score.

With “CCGATTAACATCAAAATGCCCCCTGATGTTAATCGGGTCTTGATTCGCTTGACGCTGCTG”, the binding signal was determined as 5.68 z-score in the test with GST-Ap-NF-kB RHD; 5.66 z-score in test [1]; 4.18 z-score in the test with GST-Co-NF-kB; 5.29 z-score with GST-Dm-Relish; 6.11 z-score with GST-Aq-NF-kB; 5.37 z-score with GST-Hu-p50.

As for “CCGATTAACATCAGGGATTTTTATGATGTTAATCGGGTCTTGATTCGCTTGACGCTGCTG”, the binding signal with GST-Ap-NF-kB RHD worked out at 5.66 z-score; in test [1], 6.48 z-score; with GST-Co-NF-kB it was 1.77 z-score; with GST-Dm-Relish it was 7.93 z-score; in the test with GST-Aq-NF-kB, 6.66 z-score; with GST-Hu-p50, 5.31 z-score.

As for “CCGATTAACATCAGAAACTTCCCTGATGTTAATCGGGTCTTGATTCGCTTGACGCTGCTG”, the binding signal with GST-Ap-NF-kB RHD worked out at 4.46 z-score; in test [1] it was 5.22 z-score; in the test with GST-Co-NF-kB, 2.41 z-score; with GST-Dm-Relish, 4.16 z-score; in the test with GST-Aq-NF-kB, 5.51 z-score; with GST-Hu-p50, 4.25 z-score.

For the sequence “CCGATTAACATCACATATCCCCCTGATGTTAATCGGGTCTTGATTCGCTTGACGCTGCTG”, the binding signal in the test with GST-Ap-NF-kB RHD is 6.5 z-score; in test [1], 5.23 z-score; with GST-Co-NF-kB, 5.73 z-score; with GST-Dm-Relish it was 3.26 z-score; in the test with GST-Aq-NF-kB it was 4.79 z-score; with GST-Hu-p50 it was 5.03 z-score.

For the sequence “CCGATTAACATCACGGGAAGTACTGATGTTAATCGGGTCTTGATTCGCTTGACGCTGCTG”, the binding signal with GST-Ap-NF-kB RHD stood at 1.21 z-score; in test [1] it was 1.43 z-score; in the test with GST-Co-NF-kB, 1.57 z-score; with GST-Dm-Relish, 8.29 z-score; with GST-Aq-NF-kB, 3.28 z-score; with GST-Hu-p50 it was 1.09 z-score.
